# Data from PubChem BioAssay AID898 (University of Pittsburgh Molecular Library Screening Center, 2007).
# Hit rate of the full screen: of about 140,000 compounds, about 220 (0.16%) were called active. The full list was thinned out, with actives kept by preference. Values without a mark were called inactive. Cut-off read from the data, not from the text of the source: active = inhibition above about 50%; inactive = the rest.
# Test system: YopH tyrosine phosphatase [Yersinia enterocolitica]
# Assay: YopH tyrosine phosphatase inhibitors, primary screen, biochemical, fluorescence Ex485/Em525 (AID 898)
# Details: hits give high values, concentration not given here
row,SMILES,inhibition
1,Cc1ccc(C(=O)Oc2coc(CSc3nnc(NC(=O)c4cccs4)s3)cc2=O)cc1C,0.04%
2,COc1ccc(Br)cc1CN(C)CC(=O)Nc1cc(Cl)cc(Cl)c1,-5.01%
3,CC(=O)Nc1cccc(/C(C)=N/NC(=O)c2c(-c3ccccc3Cl)noc2C)c1,-32.1%
4,O=C(OCC1O[C@@H](OC(=O)c2cc(O)c(O)c(O)c2)[C@@H](OC(=O)c2cc(O)c(O)c(O)c2)[C@@H](OC(=O)c2cc(O)c(O)c(O)c2)[C@@H]1OC(=O)c1cc(O)c(O)c(O)c1)c1cc(O)c(O)c(O)c1 (stereo not given in full),71.9% (active)
5,CC(C)Cc1nn2c(=O)cc(O)nc2s1,-35.6%
6,Cc1ccc(O)c(-c2cc(C(=O)Nc3c(C)n(C)n(-c4ccccc4)c3=O)[nH]n2)c1,-27%
7,COCCNC(=O)c1ccccc1NS(=O)(=O)c1ccc(C)c([N+](=O)[O-])c1,-4.7%
8,NC1=NN(c2cccc(C(=O)O)c2)C(=O)C1,-7.9%
9,C[n+]1ccccc1C1CCCC/C1=N\Nc1ccc([N+](=O)[O-])cc1[N+](=O)[O-] (stereo not given),3.63%
10,C/C(=N\NC(=O)c1ccc(CSc2nc(C)cc(C)n2)cc1)C1CCCCC1,-27.2%
11,COc1ccc(-n2c(C)cc(C(=O)CN3C(=O)NC4(CCc5ccccc54)C3=O)c2C)cc1 (stereo not given),-19.6%
12,COC(=O)C1=NNC2(c3ccc(C)cc3)C(=O)N(c3cccc(C)c3C)C(=O)C12 (stereo not given),-28.4%
13,CCC(=O)Nc1c(C)n[nH]c1C,-26.6%
14,Cc1cc([N+](=O)[O-])nn1CC(=O)Nc1ccc(Cc2ccncc2)cc1,-27.8%
15,COc1ccc2c(CC(=O)OCC(=O)Nc3ccccc3[N+](=O)[O-])coc2c1,-29.4%
16,CCOC(=O)c1c(C)[nH]c2c1-c1ccccc1C(=O)C2=O,78.7% (active)
17,Cc1ccc(C(=O)N(CN2CCCC2=O)c2ccc(F)cc2)cc1,-41.7%
18,COc1ccc(OCCNS(=O)(=O)Cc2ccccc2)cc1,-30.4%
19,COC(=O)Cc1csc(/N=C/c2c(O)n(-c3cccc(C(F)(F)F)c3)c(=O)c3ccccc23)n1,-22.8%
20,Cc1ccc(-c2csc(NNC(=O)c3ccccc3)n2)cc1,-36.8%
21,C=CCNCCCCOc1ccccc1,-29.1%
22,COCCCNC(=O)Cn1cc(/C=C(\C#N)C(=O)N2CCN(c3ccccc3)CC2)c2ccccc21,-25.6%

row,SMILES,inhibition
1,CC(=O)c1c(O)cc2n(c1=O)-c1ccc(Cl)cc1C2(C)C,-21.9%
2,CCCCN(C)c1ccc([N+](=O)[O-])cc1,-11%
3,CC(NC(=O)C(=O)NN=C1CCC(C(C)(C)C)CC1)c1ccccc1 (stereo not given),-22%
4,CN1CCN(c2ccc(NC(=O)c3ccc4c(c3)[nH]c(=O)n4Cc3ccc(F)cc3)cc2)CC1,-24.8%
5,Cc1ccc(CCCOC(=O)C[N+]2(C)CCCC2)cc1,-21.4%
6,CCCCCC(=O)Nc1ccc(S(=O)(=O)Nc2ccc(Cl)nn2)cc1,-13.3%
7,CC(C)OCCCNC(=O)c1cc(Sc2ccc(F)cc2)nc2ccccc12,-10.5%
8,CCS(=O)(=O)Nc1cccc(-c2cc(-c3ccccc3)c3cc(C)ccc3n2)c1,-8.31%
9,CCn1c(C(C)NC(=O)c2ccc(C)cc2)n[nH]c1=S (stereo not given),-41.3%
10,O=C(NC(CC(=O)N1CCN(c2ccccc2)CC1)c1ccccc1)c1ccccc1Cl (stereo not given),-12%
11,Cc1nonc1C(=O)N/N=C/c1ccc(O)cc1,-21.7%
12,CCOC(=O)c1csc(NC(=O)Nc2cccc(OC)c2)n1,-29.1%
13,Cc1scc(C(=O)NNC(=S)NCC(C)C)c1C,-19.1%
14,CCCCc1cc2c(s1)CCCC/C2=N/O,-2.52%
15,CCc1ccc(C(=O)OCC(=O)Nc2cccc(S(=O)(=O)NC3=NCCCCC3)c2)cc1,-20.5%
16,COc1ccc(N2C(=O)C(CC(=O)Nc3ccc(F)cc3)N(CCc3cccs3)C2=O)cc1 (stereo not given),-4.8%
17,CC(=O)Nc1ccc(C(=O)OCC(=O)Nc2ccc([N+](=O)[O-])cc2C(F)(F)F)cc1,-15.8%
18,O=C(CSc1nc2ccccc2[nH]1)Nc1nc(-c2ccccc2)c(-c2ccccc2)o1,-23.6%
19,Cc1ccccc1Cn1nc(C)c(NC(=O)C(F)(F)F)c1C,-28.6%
20,CC(=O)c1ccc(N2CCN(C(=O)c3ccc4nc[nH]c4c3)CC2)cc1,-23.5%
21,O=C(/C=C/NCc1ccc(F)cc1)c1ccccc1,-30.4%
22,COc1cccc2c1CCC(NC(C)=O)C2=O (stereo not given),-4.91%

row,SMILES,inhibition
1,COC(C(=O)Nc1ccc(C(C)=O)cc1)c1ccccc1 (stereo not given),-28.2%
2,CC1CCN(C2=NC(=O)/C(=C/c3cn[nH]c3-c3ccccc3)S2)CC1,-21.6%
3,COc1ccc(OCC(=O)Nc2cc(C)c(Cl)cc2OC)c([N+](=O)[O-])c1,-16.9%
4,C=CCNC(=O)/C=C/c1ccc(C(C)C)cc1,-23.5%
5,CCOc1ccccc1N1CCN(C(=S)Nc2ccc(S(N)(=O)=O)cc2)CC1,-2.91%
6,COc1cccc(-n2c(SCC(=O)c3c[nH]c4ccccc34)nc3ccccc3c2=O)c1,-22.8%
7,CCCCOC(=O)c1ccc(NC(c2ccc(C)cc2)P(=O)(OC)OC)cc1 (stereo not given),-6.33%
8,CCOC(=O)c1cccnc1NC(=O)c1ccncc1,-10.3%
9,N#Cc1c(-c2ccc(F)cc2)cc(C2CC2)nc1SCC(=O)c1cccs1,-21.7%
10,O=C(NC1CCCCCC1)c1cccnc1Sc1ccc(Cl)cc1,-17.2%
11,CCN(CC)S(=O)(=O)c1ccc(C)c(NC(=O)COc2ccc(Br)cc2Cl)c1,-2.1%
12,COc1cccc(NC(=S)NCc2ccco2)c1,-28.3%
13,Cc1cc(C)c(C2C3=C(Nc4c2c(C)nn4-c2ccccn2)c2ccccc2C3=O)c(C)c1 (stereo not given),-0.15%
14,CCCC(NC(=O)c1ccco1)c1nc2ccccc2[nH]1 (stereo not given),-24.8%
15,Cc1ccccc1/[N+]([O-])=C/c1ccncc1,77.8% (active)
16,CCCc1nc(SCC(=O)Nc2ccc(S(=O)(=O)N(C)C)cc2)c2ccccc2n1,-25.4%
17,CN(CC(=O)NCCc1ccccc1)S(=O)(=O)c1cnc[nH]1,-21%
18,COc1ccc(C/C(C)=N/NC(=O)c2cc(C)oc2C)cc1,-13.9%
19,CCCCOc1ccc(NC(=O)[C@@H]2CCCN2C(=O)C2CCN(S(=O)(=O)c3ccc(C)cc3)CC2)cc1,-8.82%
20,Cc1c(NC(=S)Nc2ccccc2)c(=O)n(-c2ccccc2)n1C,-29.6%
21,CC(C)(C)C(=O)N1CCC[C@@]1(CO)C(=O)O,-12.8%
